Sfp inh: qHTS Assay for Inhibitors of Bacillus subtilis Sfp phosphopantetheinyl transferase (PPTase). Potency, µM, for inactives: largest response in the series, negative = inhibition, usual class: inhibitors. 4'-phosphopantetheinyl transferase ffp (Bacillus subtilis), Q9F4F7. 3.5% of 310,000 active. Biochemical Sfp PPTase activity, qHTS;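 further: the enzyme is Sfp with the accession as filed and its product quenches rhodamine fluorescence; 0% = enzyme reaction without inhibitor and -100% = no enzyme wells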
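Fluorescence-quenching assay with 15 nM Sfp, 5 uM rhodamine-CoA and 12.5 uM BHQ-2-labelled ybbR peptide in pH 7.6 Hepes/MgCl2 buffer. Enzyme was pre-incubated with compound for 15 min at room temperature. Rate was taken from the 30-min fluorescence change (525/598 nm).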
G9a inh: qHTS Assay for Inhibitors of Histone Lysine Methyltransferase G9a; G9a H3K9 monomethylation, AlphaScreen, 2 h; 8.8% of 350,000 active; Potency, µM (highest dose often 102 µM), without a hit: at the highest dose activity, negative = inhibition, actives largely listed as inhibitors; AID 504332, 2011; further: on the % scale 0 is the no-effect control and ±100 the full control effect; nearly all actives have a fitted effect of over 75% in size
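Readings reflect AlphaScreen signal from monomethyl-H3K9 antibody detection. HMT at 20 nM; substrate b-H3K9 500 nM; cofactor SAM 20 uM; 2 h RT reaction; compounds tested as titrations in qHTS with 15 min preincubation.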
JMJD2A Tudor: qHTS Assay for Inhibitors of JMJD2A-Tudor Domain; 4.4% of 390,000 active; AlphaScreen JMJD2A-Tudor / H3K4me3 peptide binding; Potency, µM (doses to about 114 µM), inactives show at the top dose activity change, negative = inhibition, most hits filed as inhibitors; Lysine-specific demethylase 4A (Homo sapiens), O75164; further: on the % scale 0 is the no-effect control and ±100 the full control effect; nearly all actives have a fitted effect of over 50% in size
BAZ2B block: qHTS Assay for Inhibitors of BAZ2B | 4.4% of 360,000 active | AlphaScreen BAZ2B-H3K14Ac peptide displacement | Potency, µM (series often up to 114 µM), for the others: top-dose activity change, negative = inhibition, actives largely listed as inhibitors | Bromodomain adjacent to zinc finger domain protein 2B (Homo sapiens), Q9UIF8; further: on the % scale 0 is the no-effect control and ±100 the full control effect; nearly all actives have a fitted effect of over 60% in size
Target sequence (Q9UIF8 whole entry, looked up, the tested form may be a part): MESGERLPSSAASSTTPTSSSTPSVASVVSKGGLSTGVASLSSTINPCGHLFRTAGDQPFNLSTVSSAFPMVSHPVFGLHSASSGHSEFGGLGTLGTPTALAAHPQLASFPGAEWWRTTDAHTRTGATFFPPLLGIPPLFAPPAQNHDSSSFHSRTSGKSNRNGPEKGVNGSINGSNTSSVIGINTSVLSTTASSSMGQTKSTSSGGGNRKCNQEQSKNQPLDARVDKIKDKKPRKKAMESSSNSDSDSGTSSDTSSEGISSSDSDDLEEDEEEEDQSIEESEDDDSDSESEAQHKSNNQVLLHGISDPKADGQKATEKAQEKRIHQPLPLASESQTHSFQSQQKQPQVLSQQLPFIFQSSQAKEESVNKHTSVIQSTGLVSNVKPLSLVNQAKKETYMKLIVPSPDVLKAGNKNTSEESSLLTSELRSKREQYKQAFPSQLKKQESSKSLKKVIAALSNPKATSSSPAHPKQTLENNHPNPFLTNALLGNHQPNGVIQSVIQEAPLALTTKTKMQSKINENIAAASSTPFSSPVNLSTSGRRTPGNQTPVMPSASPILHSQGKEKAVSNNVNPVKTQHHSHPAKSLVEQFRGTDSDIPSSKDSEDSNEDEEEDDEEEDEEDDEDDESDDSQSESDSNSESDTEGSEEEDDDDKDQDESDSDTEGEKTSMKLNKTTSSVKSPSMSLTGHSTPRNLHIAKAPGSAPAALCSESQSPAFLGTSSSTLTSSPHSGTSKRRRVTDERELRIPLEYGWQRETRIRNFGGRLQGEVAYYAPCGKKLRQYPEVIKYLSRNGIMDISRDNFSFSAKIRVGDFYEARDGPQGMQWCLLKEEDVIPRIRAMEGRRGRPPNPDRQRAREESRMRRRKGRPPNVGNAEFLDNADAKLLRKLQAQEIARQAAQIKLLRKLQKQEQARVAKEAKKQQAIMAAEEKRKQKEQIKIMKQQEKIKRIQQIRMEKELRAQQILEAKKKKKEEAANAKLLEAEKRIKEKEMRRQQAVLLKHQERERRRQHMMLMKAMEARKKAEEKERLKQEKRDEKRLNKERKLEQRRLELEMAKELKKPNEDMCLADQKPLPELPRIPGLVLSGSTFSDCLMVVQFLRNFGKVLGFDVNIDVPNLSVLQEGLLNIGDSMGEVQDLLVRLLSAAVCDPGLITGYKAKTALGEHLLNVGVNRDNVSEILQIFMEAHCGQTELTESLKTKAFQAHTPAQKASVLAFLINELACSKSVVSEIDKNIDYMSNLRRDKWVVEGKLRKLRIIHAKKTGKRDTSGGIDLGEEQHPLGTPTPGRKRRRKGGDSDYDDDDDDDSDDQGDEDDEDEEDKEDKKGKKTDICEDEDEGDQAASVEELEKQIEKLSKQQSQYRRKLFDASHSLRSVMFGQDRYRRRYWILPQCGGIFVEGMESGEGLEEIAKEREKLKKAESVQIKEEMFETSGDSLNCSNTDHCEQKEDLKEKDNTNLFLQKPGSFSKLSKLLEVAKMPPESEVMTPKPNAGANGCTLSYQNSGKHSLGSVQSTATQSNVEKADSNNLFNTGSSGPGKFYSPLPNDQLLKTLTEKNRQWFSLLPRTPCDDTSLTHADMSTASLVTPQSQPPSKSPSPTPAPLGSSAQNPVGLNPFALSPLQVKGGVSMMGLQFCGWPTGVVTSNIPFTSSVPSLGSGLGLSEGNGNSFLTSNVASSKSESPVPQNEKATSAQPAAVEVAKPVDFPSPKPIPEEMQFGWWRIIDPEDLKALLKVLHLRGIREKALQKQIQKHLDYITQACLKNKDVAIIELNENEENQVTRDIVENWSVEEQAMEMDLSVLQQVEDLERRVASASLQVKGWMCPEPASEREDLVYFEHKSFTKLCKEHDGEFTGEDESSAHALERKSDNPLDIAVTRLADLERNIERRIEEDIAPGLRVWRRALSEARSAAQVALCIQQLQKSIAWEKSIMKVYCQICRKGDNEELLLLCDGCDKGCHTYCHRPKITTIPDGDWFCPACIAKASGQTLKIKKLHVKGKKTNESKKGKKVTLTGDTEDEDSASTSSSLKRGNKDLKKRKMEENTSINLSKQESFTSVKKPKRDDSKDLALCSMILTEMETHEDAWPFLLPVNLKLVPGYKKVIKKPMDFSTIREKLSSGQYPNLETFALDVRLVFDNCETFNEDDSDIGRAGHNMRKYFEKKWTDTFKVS
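AlphaScreen luminescence quantifies BAZ2B engagement of H3K14Ac peptide; the protein and biotinylated peptide are both at 50 nM final, buffer PBS pH 7.4 with 0.01% Tween-20, all steps at room temperature.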
HP1b chromo inh: HTS for Inhibitors of HP1-beta Chromodomain Interactions with Methylated Histone Tails; AlphaScreen HP1-beta / biotin-H3K9me3 peptide binding; 0.56% of 390,000 active; Potency, µM (titrated, usually from 114 µM), inactives show at the highest dose activity change, negative = inhibition, most hits filed as inhibitors; further: nearly all actives have a fitted effect of over 70% in size
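Compound inhibition of the preformed complex between 50 nM HP1-beta and 50 nM biotinylated H3K9me3 peptide was read by AlphaScreen. Buffer was PBS pH 7.4 with 0.01% Tween-20. Incubations ran 30 min at room temperature, with 10 ug/mL donor/acceptor beads.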
TDP1 block: qHTS Assay for Inhibitors of Tyrosyl-DNA Phosphodiesterase (TDP1); Tyrosyl-DNA phosphodiesterase 1 (Homo sapiens), Q9NUW8; recombinant TDP1, AlphaScreen DNA substrate cleavage; Potency, µM (top dose mostly 130 µM), for inactives: top-dose activity change, negative = inhibition, most hits filed as inhibitors; 0.28% of 350,000 active; further: on the % scale 0 is the no-effect control and ±100 the full control effect; nearly all actives have a fitted effect of over 40% in size
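Tdp1 1 nM final; 15 min RT w/ cpd; substrate 15 nM, 5 min; beads 10 ug/ml, 10 min; AlphaScreen read. Neg ctrl: no enzyme.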
The depositor's hits bear a star; ? = inconclusive; nt = no result shown; [ ] = dose if it differs, or a comment. This is a sample that favours compounds with a hit; in the whole collection about 12% have one here. The call rests on the fitted dose curve; in most records, active means well fitted curve in the direction sought with a large enough effect; inconclusive means small, poorly fitted or top-dose-only effect, or another doubt; inactive means no such curve, though single readings can be large; an effect the other way counts as inactive or inconclusive. Potency means the concentration at half of the fitted maximal effect.

SMILES	Sfp inh	G9a inh	JMJD2A Tudor	BAZ2B block	HP1b chromo inh	TDP1 block
CCOC(=O)c1c(-c2ccsc2)csc1N	56.2µM*	47.9%[59 µM]	?	15.1%	-22.1%	9.1%
Cc1cccc(Nc2nc(C)nc3c2oc2ccccc23)c1	?	79.4µM*	-15.4%	?	27.5%	nt
Cc1ccc(SCc2cc(=O)n3ccsc3n2)c(C)c1	7.9%	28.5%[59 µM]	nt	-32.0%	nt	-1.4%
COCCCOc1cc(NCc2ccccc2)c2ncn(C(C)C)c2c1	nt	nt	56.2µM*	nt	-34.1%	10.9%
CN(C)CCn1nnc2c(=O)oc3ccccc3c21	29.1%	-1.1%	-3.5%	-10.2%	26.7%	0.0%
COc1ccc(C(C)=O)cc1CSc1nnc(Nc2ccc(C)cc2C)s1	7.4%	35.5µM*	?	-19.6%	-9.0%	4.4%
O=C1CCC(C(=O)N2CCc3c(Cl)cccc3C2)CN1CCCN1CCOCC1 (centres undefined)	13.9%	39.8µM*	-0.7%	-12.2%	36.9%	3.2%
CCOC(=O)c1c(CSc2ccccc2)n(C)c2ccc(O)c(CN3CCOCC3)c12	-37.4%	39.8µM*	-34.0%	35.5µM*	8.4%	7.4%
CCCN1C/C(=C/c2cccc([N+](=O)[O-])c2)C(=O)/C(=C/c2cccc([N+](=O)[O-])c2)C1	11.8%	?	-25.3%	?	-5.1%	2.0%
O=C(COCc1cc(-c2cccs2)on1)Nc1ccc(OC(F)(F)F)cc1	nt	13.6%[59 µM]	-5.0%	4.7%	14.5%	0.0%
C#CCN1C=CC(=O)[C@@H](OC(=O)Nc2ccc(Cl)cc2)[C@H]1c1ccccc1Br	nt	nt	-24.7%	nt	34.3%	nt
CCN(CC)CCN(C(=O)C1=COCCO1)c1nc2ccc(C)cc2s1	1.0%	-19.4%	-10.3%	-21.7%	19.6%	3.8%
CCC(C(=O)Nc1ccccc1Cl)n1nc(C)c2c(C)n(-c3ccccc3)nc2c1=O (centres undefined)	-2.8%	30.2%	?	-24.2%	-14.9%	2.6%
CCOC(=O)c1sc(S(C)(=O)=O)c2c1CCc1conc1-2	-17.1%	56.2µM*	-2.0%	-21.3%	29.6%	2.9%
Cn1cccc1Cc1nnc(SCC(=O)NC2CCCCC2)n1-c1ccc(F)cc1	-18.7%	?	-34.3%	-0.3%	14.5%	11.8%
Cc1nnc(NC(=O)c2ccc(S(=O)(=O)C(F)F)cc2)s1	23.5%	3.1%	-9.2%	0.3%	33.7%	0.0%
O=Nc1c(-c2c(O)[nH]c3cc(Br)ccc23)[nH]c2ccccc12	-18.0%	8.44µM*	3.16µM*	3.98µM*	3.98µM*	23.6%[56.1 µM]
COc1ccc(/C=C2\Oc3cc(OCC(=O)N4CCC(C(=O)O)CC4)ccc3C2=O)c(OC)c1	-15.6%	nt	-10.9%	-31.0%	30.5%	nt
N=c1c(C(=O)NC2CCCC2)cc2c(=O)n3ccccc3nc2n1C1CCCCC1	13.5%	-4.3%	6.0%	-4.9%	23.9%	nt
COc1ccccc1NS(=O)(=O)c1cc(NC(=O)C2CCCC2)ccc1N1CCOCC1	20µM*	8.91µM*	?	-27.5%	?	-2.5%
CCn1c(C)[n+](Cc2ccccc2)c2ccc(Cl)cc21	-10.4%	?	-18.8%	-4.1%	4.8%	1.2%
CCOc1cccc(C(=O)NC(=S)Nc2ccc(Cl)cc2C(=O)O)c1	44.7µM*	39.8µM*	?	-7.0%	?	2.6%
Cc1ccc(NC(=O)CCn2c(=O)[nH]c3ccsc3c2=O)cc1C	11.9%	16.5%	-13.7%	-0.4%	-19.6%	-12.7%
CCOC(=O)c1c(C)nc(C)c(C(=O)OCC)c1-c1ccco1	-6.1%	31.6µM*	79.4µM*	-34.2%	7.5%	nt
Cc1nc2sc(C(=O)O)c(N)c2c2c1COC(C)(C)C2	39.8µM*	3.16µM*	14.1µM*	7.3%	11.1%	-8.3%
SMILES	Sfp inh	G9a inh	JMJD2A Tudor	BAZ2B block	HP1b chromo inh	TDP1 block
Cc1ccc(C)c(CSc2nc3ccncc3n2CC(=O)Nc2ccc(C)c(C)c2)c1	-7.3%	?	nt	-3.2%	nt	3.9%
Cc1cccc(C(=O)NCCc2nc3ccccc3n2Cc2ccc(Cl)cc2)c1	nt	-7.5%[59 µM]	-18.1%	0.9%	28.1%	10.1%
Cc1ccc(NC(=O)CSc2nnc(-c3ccccn3)n2N)cc1F	2.0%	-1.4%	-8.3%	-19.2%	13.3%	2.4%
COc1ccc(-c2csc(=Nc3ccccc3)n2CCO)cc1	-7.4%	39.8µM*	44.7µM*	12.6µM*	?	7.9%
O=C1NC(=S)N/C1=C/c1cccc([N+](=O)[O-])c1	10.7%	-3.7%	-16.1%	-11.6%	16.0%	-2.6%
CC1(C)c2cc(O)ccc2OC1N1CCOCC1 (centres undefined)	6.8%	8.91µM*	-11.0%	-12.7%	41.6%	nt
O=C(NCc1n[nH]c(=S)n1-c1ccc(F)cc1)c1ccc(S(=O)(=O)N2CCCCC2)cc1	2.2%	2.51µM*	?	-0.3%	18.3%	4.7%
O=C(OCC#CCSc1nnc(-c2cccc3ccccc23)o1)c1cc2ccccc2s1	nt	nt	0.0%	nt	nt	-4.1%
O=S1(=O)N=C(Sc2ccc3c(c2)OCCO3)c2ccccc21	nt	nt	-26.2%	nt	nt	nt
CC(C)N(Cc1cc2ccccc2[nH]c1=O)C(=O)c1ccco1	50.1µM*	50.1µM*	-9.0%	-8.9%	20.0%	5.7%
COc1cc2cc(CCCOC(=O)CCC(=O)O)oc(=O)c2cc1OC	nt	0.9%[0.501 µM]	-8.6%	9.3%	35.1%	-0.1%
O=C(CN1CCN(c2ccc(O)cc2)CC1)N(C1CC1)C1CCS(=O)(=O)C1 (centres undefined)	nt	9.4%[2.33 µM]	79.4µM*	5.6%	?	-0.6%[56.1 µM]
O=C(c1ccncc1)N1CCC2(CCN(Cc3nccs3)CC2)CC1	2.1%	38.7%[12.7 µM]	nt	nt	nt	nt
COc1ccc(-c2csc(Nc3ncccc3C)n2)cc1OC	-11.2%	?	?	?	-4.1%	7.0%
COc1ccc(CCNc2nc(C)nc3c2oc2ccccc23)cc1OC	28.2µM*	7.1%[12.7 µM]	-24.8%	-34.3%	18.7%	5.9%
CON(C)C(=O)c1nnc2c3ccccc3n(S(=O)(=O)c3ccc(C)cc3)c2n1	16.7%	nt	nt	nt	nt	11.1%[21 µM]
COc1ccc(/C=C(\NC(=O)c2ccc(OC)c(OC)c2)C(=O)N2CCN(C)CC2)cc1	12.2%	-1.7%	-14.4%	-3.3%	-8.0%	nt
Cc1c(Cl)c([N+](=O)[O-])nn1CCCC(=O)Nc1sc2c(c1C#N)CCC2	?	?	?	-38.7%	?	3.2%
COC(=O)[C@@H]1[C@@H]2C[C@H]3c4[nH]c5cc(OC)ccc5c4CCN3C[C@@H]2C[C@H](OC(=O)c2cc(OC)c(OC)c(OC)c2)[C@H]1OC	8.8%	?	nt	nt	nt	18.5%[21 µM]
O=C1C2=C(C(=O)c3ccccc31)C1O[C@](c3ccsc3)(Cc3ccccc31)O2	-3.3%	-37.8%[2.33 µM]	nt	10µM*	nt	nt

Source: PubChem BioAssay
